In publication PMC13494018:

B1: d4r4_design_ppi_225_dldesign_0_cycle1_af2pred (protein)
chain: DELREQAERAKKRFEEAEKKLKEALEKGDKKEAIKYAERLKHLAEVAEKLAEEVEAAATNPETKELAERLKELAKRAKKLAEEALKK
B2: d4r4_design_ppi_229_dldesign_0_cycle0_af2pred (protein)
chain: EKEEKIKKAKELAEKAKELAKKLKEAGEKDLEKAKKLLKEAREAAKKAIELAKEAGDEELAKKASDEQAKAQEAYAEAKAK
B3: d4r3_design_ppi_258_dldesign_0_cycle1_af2pred (protein)
chain: AAEEARKAKIQKMADRLLELSKKYGISLEDMKDMMSFSATDPADKAVGLALLDAGHAELAAAKAAEAARAEALAA
B4: d4r4_design_ppi_180_dldesign_0_cycle1_af2pred (protein)
chain: DDFEKALEELKKAGELLPEAAEIAEEAIKKATASKDLKEAAKILLEAAKKIAKIAKEAGNEEAAKAAAAAAQYARQLKAAA
B5: d4r4_design_ppi_34_dldesign_0_cycle1_af2pred (protein)
chain: AEELVKEAAKHIQEARSLINAAEQYVKLGKEKLEEAKEDLKKAEEHIEKAKELAKKAKEAGADEEDVKKLEEAIEKAKKKLEEVKKLI
B6: d4r4_design_ppi_105_dldesign_0_cycle1_af2pred (protein)
chain: MEEIKKEVEETTKKAKEKLKELEKEAEKAGVKEAVEVAKKGKEKVEKLAKKAEKAVKEGNKNYALAKIDAIKDTTEAAEKQVKKLIKA
B7: d4r4_design_ppi_222_dldesign_0_cycle1_af2pred (protein)
chain: SLEKLKEYLENAEKERKKVLEAAKEARELAKKGEEEEAKKYLGNAVTDARLNLNEAAYDAGLDTSIGNKLAKEFGAEGEKIFK
B8: d4r4_design_ppi_229_dldesign_0_cycle1_af2pred (protein)
chain: EKEEKKKEAKELAEEAKKLAEELAKAAEEDLEKAKELYKKAKEAAGKAIKLAKEAGDKETAKEASENNFKAHENYAEGKFK
B9: d4r4_design_ppi_157_dldesign_0_cycle1_af2pred (protein)
chain: SKEEARKRGLESAEELKELVEEGIPVEAVGAIAASDVEWLMKYPYGEYAAEALIEALEKYNPVMGEKAREAYEEAKERKAK
B10: d4r3_design_ppi_300_dldesign_0_cycle1_af2pred (protein)
chain: SSAELTKEAKAKVEAAGAAADAAAAADPAAGAAAYTEAAQLALQESAKLDASKENKEAAEEMRKKGKEFAAKAKALRA
B11: d4r4_design_ppi_90_dldesign_0_cycle1_af2pred (protein)
chain: MTKEEAERMIKILKERLEKIKKAGKEKGEEMQKIAKELEEALKKAEEAFKKDPEKAGAYFQEARQIAAEGEFKEK
B12: d4r3_design_ppi_270_dldesign_0_cycle1_af2pred (protein)
chain: SAEEEKKKLLAIADEYAAKVKEAAADLEKAGAVLKEGITELVKLGAPNSVIAYLISKAVKAVGSKIMPYADEAIDEALKA
B13: d4r4_design_ppi_44_dldesign_0_cycle1_af2pred (protein)
chain: AKAKEEGKKLAKEATEEAKKLLDKAKEEVKKGGTYEEVKKYVDKGKEAAKKYGAKAKELPETAADVAKVIQDFYEESNEALAEAKRL
B14: d4r4_design_ppi_213_dldesign_0_cycle1_af2pred (protein)
chain: GALEEAKKLVEEAAKLAEEGKLEEAKEKLKKAMDLAAEHEDPEVVREIAREAKKIVELAEKKKKEKEEKEKKEK
B15: d4r4_design_ppi_128_dldesign_0_cycle0_af2pred (protein)
chain: ESEKKYKELKEELEKAYKEAKKAILEASKLKPEEAKKKMEEILEEFKKKAYELISKALEQSADYGRELAKLAQEYYKELEELAKKLL
B16: d4r4_design_ppi_58_dldesign_0_cycle0_af2pred (protein)
chain: EEELKKAKEEAEKAIKEAEEAAKKIEEGEAREGVKKIREIKKKLEEKGKESTPEAKKIYKEAAKKIAEIAHEGLEKRAEKKAK
B17: d4r3_design_ppi_300_dldesign_0_cycle0_af2pred (protein)
chain: SAEELAKKAKEEVEKAEKEAEEAAAKDKKAGAAKYAEAAQLAYQKAGELDASKENKEEAEEMRERGRELAKKARELEA
B18: d4r3_design_ppi_402_dldesign_0_cycle1_af2pred (protein)
chain: EEEEKKKAEELKKFLEEQNKKRKEVAELAKKYPEVAPYAKAYAKAQNEAFEYYDVDKEKSAKALAEAEKYEAKINALLAKL
B19: d4r3_design_ppi_239_dldesign_0_cycle0_af2pred (protein)
chain: EEKAKEAEKKSKEYREKARELAEDVRNPELGRERAREEGKKTEEEIEAWLAEKAKEAQELRQESAEYDAKAIILK
B20: d4r4_design_ppi_2_dldesign_0_cycle0_af2pred (protein)
chain: DEKAKKMAEEARKAAEEGRKALKEARKLAKEGELEKAAKLAEETAKKAEEKAKEAEKLSKKVAPEALRLLGVADAAKTAAEEFKKKL
B21: d4r3_design_ppi_381_dldesign_0_cycle1_af2pred (protein)
chain: GSSDELEKKTETKAYRSLSTKKAKEYSKDKELVKKIEEEAKTYEGALKARKETEEIVKEVKKKEEEEKKKKE
B22: d4r4_design_ppi_123_dldesign_0_cycle1_af2pred (protein)
chain: AAEAAKAAAAAALAKKAAQSSPEKARAYRKEAGALIAELSPAAAAAAAAAAQDAYADGVAEKVLSELEEKKKKE
B23: d4r4_design_ppi_2_dldesign_0_cycle1_af2pred (protein)
chain: DEKAKKAAEEAKKVAKEGREKLKEAEKLMKEGKYKEAAKLAAEVAKKAKEKAEEAEKISKSVAPYALLLENVADAAKALAKEAKEKI
B24: d4r4_design_ppi_128_dldesign_0_cycle1_af2pred (protein)
chain: SSAEQAAKLRAELDAAAAAAAAAIAAAAGLTPAAAAAASAATIAAYKATASALIDAAFELSSDYGRSIAKAAKEKLAALEAQAAALA
B25: d4r4_design_ppi_102_dldesign_0_cycle1_af2pred (protein)
chain: EEEKVKKAAEKAIKLAKETAEKAYKAAKKVKDKEYKEKFKEITLLALEAKALARAGKALGNKELVEAAKKLAEEAKEKLEKLEKEAE
B26: d4r4_design_ppi_227_dldesign_0_cycle1_af2pred (protein)
chain: GFKTKATAESGYERMKSIYEAFAKLGPKSPIYKEGAEKMKEYAEKLKELENSTEEEIEKLSKEGIEVGKKLKAEAEAK
B27: d4r4_design_ppi_129_dldesign_0_cycle1_af2pred (protein)
chain: MEKVTEARDVALEAAGILELAGIKVPEYRKELSEKAKEAIREVAEAGREALEKGEEEYEKLEKVAEKVYKEAKKKAEEALKKKE
B28: d4r4_design_ppi_123_dldesign_0_cycle0_af2pred (protein)
chain: SEAEKKTKEAAKLAYEAAKSNPEKGREYRKKAGELIATLSPEEAKKAAAEAQDAYAEGRAEKKLEELKKREEEK
B29: d4r4_design_ppi_87_dldesign_0_cycle0_af2pred (protein)
chain: AEENKAEGAKEAAEDAIEAALKKAEEDPEEGLKAAEKVKERVKKRAEEVEETEYGKKVGKEIKKKAEKALKEIEKKAKAAKAAK
B30: d4r3_design_ppi_308_dldesign_0_cycle1_af2pred (protein)
chain: MEAEKKAEKALEELKKAAKKLEELAKKGGSVEEAEELNEKVLELRSEAKFYASKADEEFGKKVKEEAKKALEKAREAYKKLKE
B31: d4r4_design_ppi_58_dldesign_0_cycle1_af2pred (protein)
chain: MEELKKAEEEAKKAVEEAKKYAELIAEGKSEEGIEKIKKIAEELKKKGKETTPEAAKIYEKAVKEIAKIAHEGLEKRAEKEAK
B32: d4r3_design_ppi_266_dldesign_0_cycle0_af2pred (protein)
chain: MEEKGNEVIERAKKKLEEGKKLAKEGELLKGYALAQSAEARAENAAEAAEKAGLEEVAKKAKEVAKEAKAAAEEIEKKRKEAEA
B33: d4r4_design_ppi_225_dldesign_0_cycle0_af2pred (protein)
chain: AELRERAEAAERRFEAAKARLKEALEKGDKSRAYGEAFRLKHIAEVARRLAAEVRAAATTEEQRELAERLEELAREAEALAEEALKK
B34: d4r3_design_ppi_383_dldesign_0_cycle0_af2pred (protein)
chain: SSLASELNEKKAEERGLEYAKKRLDEKAKKALELAKQVPEVAAEVKKLVDEGKALLEKGDIGGAFAKMDEALKLAEKALAA
B35: d4r3_design_ppi_239_dldesign_0_cycle1_af2pred (protein)
chain: MEEAEKALKKAEELRAEAKRLGEIVSNPELGKKEAAKAGKKTPEEIEAWLKEVAAKAQELREEAAEYEAKAIRIK
B36: d4r4_design_ppi_34_dldesign_0_cycle0_af2pred (protein)
chain: VQKLIDEAAQEIQEARAHISGAEQYVLMGKEYLPEAKKDLEEAEKHIKKAKELTKKAKEAGADEEEIKKLEKAIEKAEARLEEVKKMM
B37: d4r4_design_ppi_79_dldesign_0_cycle1_af2pred (protein)
chain: AGKAAYEKLKANMERREKKAEEAEKKDKKLGKFEAEKGIEFSKHAAEAAKKKAAEDPAYKEAAKYAKEAEEKFKKKLKELEK
B38: d4r3_design_ppi_464_dldesign_0_cycle1_af2pred (protein)
chain: SVSLEEQEARALARTYAEIAEKKIKEAPKDKELAEKIAKEVLEEAKKAAKDLPEYEEYTIELAEKRLKEILEKYAKKA

Each binder was assayed against VTCN1, Q7Z7D3.
Sequence of VTCN1, Q7Z7D3 (Q7Z7D3 whole entry): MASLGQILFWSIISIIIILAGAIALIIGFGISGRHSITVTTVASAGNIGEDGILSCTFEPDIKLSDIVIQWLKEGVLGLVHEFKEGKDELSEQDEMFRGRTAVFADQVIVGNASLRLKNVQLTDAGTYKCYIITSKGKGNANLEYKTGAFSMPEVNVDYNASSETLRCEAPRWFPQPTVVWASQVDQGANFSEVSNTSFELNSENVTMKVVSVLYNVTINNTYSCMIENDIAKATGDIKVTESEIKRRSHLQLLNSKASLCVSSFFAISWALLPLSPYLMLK

Binding in a display sort, inactive:
B1 not found
B2 not found
B3 not found
B4 not found
B5 not found
B6 not found
B7 not found
B8 not found
B9 not found
B10 not found
B11 not found
B12 not found
B13 not found
B14 not found
B15 not found
B16 not found
B17 not found
B18 not found
B19 not found
B20 not found
B21 not found
B22 not found
B23 not found
B24 not found
B25 not found
B26 not found
B27 not found
B28 not found
B29 not found
B30 not found
B31 not found
B32 not found
B33 not found
B34 not found
B35 not found
B36 not found
B37 not found
B38 not found
